Key:
Conditions in all cases: concentration: 1 μM, replicates: in singlicate; n = 1
SNARK = tested on: T1, SNARK
T1 construct: gene NUAK2

SNRK = tested on: SNRK
SRC = tested on: SRC
SRMS = tested on: SRMS
SRPK1 = tested on: SRPK1
SRPK2 = tested on: SRPK2
SRPK3 = tested on: SRPK3
STK16 = tested on: STK16
STK33 = tested on: STK33
STK35 = tested on: STK35
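Also: KINOMEscan kinase panel screen.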

Compound | %Inh (SNARK) [%] | %Inh (SNRK) [%] | %Inh (SRC) [%] | %Inh (SRMS) [%] | %Inh (SRPK1) [%] | %Inh (SRPK2) [%] | %Inh (SRPK3) [%] | %Inh (STK16) [%] | %Inh (STK33) [%] | %Inh (STK35) [%]
CN(c1ccc(NC(=O)Nc2cc(C(F)(F)F)ccc2F)cc1)c1ccnc(Nc2ccc(S(N)(=O)=O)cc2)n1 [GW809893] | 0 | 5 | 99.7 | 0 | 18 | 0 | 20 | 12 | 81 | 10
COc1ccc(-c2coc3ccc(-c4nnc(SCc5ccc(OC)c(C(F)(F)F)c5)o4)cc23)cc1 | 35 | 21 | 4 | 0 | 8 | 0 | 0 | 17 | 7 | 0
COc1cc2c(cc1OCCN1CCNCC1)ncc1c3ccc(C#N)cc3[nH]c21 | 94.6 | 12 | 0 | 19 | 36 | 0 | 42 | 9 | 19 | 0
Clc1ccc(-c2nn3ncccc3c2-c2ccnc(Nc3ccc4c(c3)OCCO4)n2)cc1 [GW829116] | 0 | 0 | 44 | 13 | 0 | 0 | 0 | 32 | 0 | 0
CN(C)Cc1ccc(-c2ccc3c(Nc4ccc(Oc5ccccn5)cc4)ccnc3c2)o1 [GW567148] | 12 | 0 | 36 | 94.5 | 0 | 0 | 0 | 0 | 55 | 66
Cn1cc(-c2ccc3c(c2)CCN3C(=O)Cc2cccc(F)c2)c2c(N)ncnc21 [GSK2603358] | 10 | 0 | 4 | 0 | 0 | 0 | 9 | 13 | 0 | 0
O=C(NC1CCN(c2ccnc(Nc3ccc(F)cc3)n2)C1)c1cc2ccccc2s1 (stereo not shown) [GSK1379716] | 0 | 0 | 1 | 0 | 31 | 37 | 4 | 15 | 0 | 6
Cl.Cl.NCC(NC(=O)c1cc(-c2ccccc2)c(-c2ccnc3[nH]ccc23)s1)c1ccccc1 (stereo not shown) [GSK1321561] | 50 | 0 | 69 | 0 | 53 | 0 | 0 | 3 | 100 | 0
Nc1ncc(-c2ccc3nccc(-c4ccncc4)c3c2)cc1S(=O)(=O)N1CCOCC1 [GSK1627798] | 8 | 0 | 0 | 0 | 0 | 0 | 4 | 22 | 0 | 0
Cc1occc1-c1ncc(OC[C@@H](N)Cc2c[nH]c3ccccc23)cc1-c1ccc2[nH]nc(C)c2c1.O=C(O)C(F)(F)F [GSK682037] | 60 | 0 | 65 | 0 | 54 | 0 | 70 | 0 | 86 | 69
CC(=O)N1CCN(c2ccc(Nc3nccc(-c4sc(C(C)C)nc4-c4cccc(NS(=O)(=O)c5cccc(Cl)c5)c4)n3)cn2)CC1 [GSK1660437] | 17 | 0 | 85 | 98.3 | 44 | 0 | 44 | 0 | 34 | 0
Nc1ncnc2c1nc(-c1ccccc1)n2-c1ccccc1 [SKF-97293] | 24 | 18 | 10 | 24 | 0 | 5 | 9 | 0 | 16 | 0
Cn1cc(-c2[nH]c3cc(NC(=O)[C@H](N)C4CCCCC4)cc4c3c2C=NNC4=O)cn1 | 97.9 | 1 | 98.3 | 75 | 99 | 77 | 82 | 66 | 37 | 53
CC(C)(C)c1ccc2nccc(Nc3cccc(O)c3)c2c1 [GW856795] | 0 | 0 | 96.7 | 0 | 0 | 9 | 20 | 0 | 0 | 0
COc1cccc(-c2ccc3c(NC(=O)C4CC4)n[nH]c3n2)c1 [SB-710903] | 0 | 0 | 0 | 0 | 10 | 50 | 0 | 26 | 0 | 0
Cl.c1ccc(-c2ccc3c(Nc4ccc5[nH]ccc5c4)ccnc3c2)nc1 [GW440138] | 4 | 0 | 60 | 0 | 38 | 22 | 0 | 0 | 0 | 0
CN1CCN(Cc2cccc(-c3ccc4c(Nc5ccc(Oc6ccccc6)cc5)ccnc4c3)c2)CC1 [GW578342] | 0 | 0 | 34 | 97.1 | 69 | 20 | 0 | 2 | 13 | 70
c1ccc(Oc2ccc(Nc3ccnc4cc(-c5ccc(CNCCN6CCOCC6)o5)ccc34)cc2)nc1 [GW567145] | 6 | 0 | 22 | 87 | 0 | 58 | 0 | 2 | 21 | 48
Cl.Cl.NCC(C(=O)Nc1cc(Br)c(-c2ccnc3[nH]ccc23)s1)c1ccccc1 (stereo not shown) [GSK1269851] | 0 | 0 | 0 | 0 | 73 | 59 | 90.7 | 13 | 52 | 0

Compound | %Inh (SNARK) [%] | %Inh (SNRK) [%] | %Inh (SRC) [%] | %Inh (SRMS) [%] | %Inh (SRPK1) [%] | %Inh (SRPK2) [%] | %Inh (SRPK3) [%] | %Inh (STK16) [%] | %Inh (STK33) [%] | %Inh (STK35) [%]
Cl.Cl.NCC(NCc1ccc(-c2ccnc3[nH]ccc23)s1)c1ccccc1 (stereo not shown) [GSK1321565] | 93.5 | 0 | 0 | 0 | 68 | 83 | 77 | 49 | 76 | 0
Cn1cc(-c2ccc3c(c2)CCN3C(=O)Cc2cccc(Cl)c2)c2c(N)ncnc21 [GSK2606590] | 18 | 0 | 21 | 0 | 0 | 0 | 11 | 11 | 0 | 0
CC(=O)Nc1nc2cnc(Nc3cc(NC(=O)c4cccc(C5(C#N)CC5)c4Cl)ccc3C)nc2s1 | 0 | 0 | 45 | 0 | 39 | 5 | 0 | 11 | 0 | 0
Cl.NC(=O)c1cccc(Nc2nccc(Nc3ccc(Oc4c(Cl)cccc4Cl)c(Cl)c3)n2)c1 [GW659009] | 1 | 5 | 18 | 19 | 37 | 0 | 6 | 35 | 0 | 0
CCS(=O)(=O)c1ccc(OC)c(Nc2nccc(-c3c(-c4cccc(NC(=O)c5c(F)cccc5F)c4)nn4ncccc34)n2)c1 [GSK326180] | 0 | 0 | 0 | 99.3 | 24 | 0 | 0 | 25 | 7 | 0
COc1cccc(C2=C(Nc3ccc(Cl)c(C(=O)O)c3)C(=O)NC2=O)c1 [SB-390769] | 100 | 100 | 0 | 100 | 13 | 0 | 17 | 8 | 0 | 0
O=C(Nc1n[nH]c2nc(-c3ccc(O)cc3)ccc12)C1CC1 [SB-710363] | 0 | 0 | 0 | 2 | 20 | 0 | 25 | 73 | 0 | 0
FC(F)(F)c1ccc(/C=C/c2cncnc2Nc2ccc3[nH]c(Cc4ccccc4)nc3c2)cc1 [GW709199] | 45 | 0 | 1 | 0 | 21 | 56 | 2 | 0 | 0 | 0
COc1ccc(Nc2nccc(N3CCC(NC(=O)Nc4cccc(OC)c4)C3)n2)cc1 (stereo not shown) [GSK1379742] | 0 | 0 | 5 | 0 | 12 | 0 | 0 | 0 | 0 | 2
COc1ccc(Nc2nccc(NCCNC(=O)c3cc4ccccc4s3)n2)cc1 [GSK1379896] | 0 | 2 | 9 | 0 | 32 | 0 | 3 | 13 | 0 | 0
CCn1c(-c2nonc2N)nc2c(C#CC(C)(C)O)ncc(OCCCCN)c21.O=C(O)C(F)(F)F.O=C(O)C(F)(F)F [GSK507274] | 94.7 | 19 | 0 | 0 | 0 | 42 | 18 | 0 | 0 | 0
CCCCc1nn2ncccc2c1-c1ccnc(Nc2ccc(N3CCN(C)CC3)cc2)n1 [GW684941] | 90.2 | 0 | 98.8 | 0 | 63 | 6 | 26 | 86 | 39 | 0
Cc1ccc(S(=O)(=O)Nc2ccc(Nc3nccc(Nc4cccc5[nH]ncc45)n3)cc2)cc1 [GSK581271] | 0 | 0 | 64 | 0 | 51 | 5 | 9 | 43 | 0 | 55
CNC(=O)c1ccccc1Nc1nc(Nc2ccc(N3CCOCC3)cc2)ncc1Cl.Cl [GSK1576028] | 99.2 | 0 | 100 | 67 | 98.1 | 35 | 78 | 99.2 | 98.6 | 50
COc1ccc(CNC(=O)NC2CCN(c3ccnc(Nc4ccc(F)cc4)n3)CC2)cc1 [GSK1379788] | 0 | 0 | 0 | 0 | 0 | 11 | 0 | 9 | 0 | 0
Cc1ccc(C)c(NC(=O)NC2CCN(c3ccnc(Nc4ccc(F)cc4)n3)C2)c1 (stereo not shown) [GSK1379720] | 0 | 0 | 0 | 0 | 24 | 49 | 0 | 0 | 0 | 0
CSc1cccc2c(-c3ccncn3)c(-c3ccc(F)cc3)nn12 [GW514786] | 0 | 0 | 1 | 0 | 0 | 0 | 100 | 3 | 0 | 0
c1ccc(-c2n[nH]cc2Nc2ccnc3ccccc23)nc1 [GW694077] | 27 | 0 | 0 | 0 | 69 | 46 | 90 | 15 | 6 | 0

From article PMC5540273 (PLoS ONE, 2017)
